Some test systems named below: SK-MEL-2 melanoma; UO-31 renal; TK-10 renal; ACHN renal; CAKI-1 renal; A498 renal; MOLT-4 leukemia; CCRF-CEM leukemia; EKVX NSCLC; SN12C renal.
Holding throughout (assay): NCI-60 one-dose screen, 48 h (100 = growth as untreated, 0 = no growth, -100 = all killed)
Conditions in all cases: 10 µM

Compounds without any hit were thinned out: in the full panel of roughly 83,000, 20% have a hit.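 In brief: 96-well plates, 48 h treatment, single concentration, percent growth endpoint.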 A number with no mark means an inactive call. Activity calls are given as the source filed them. How the source made its calls: active means growth percent below 10; inactive means the rest.

With `C/C(=N\NC(N)=S)C(C)(C)O`, the growth in the assay on SK-MEL-2 melanoma was 98.5%; with UO-31 renal, 68.9%; with TK-10 renal, 126%; with ACHN renal, 90.2%; in the assay on CAKI-1 renal, 89.6%; with A498 renal it was 91.7%. The growth in the assay with MOLT-4 leukemia was 44.9%.
For the compound `COc1ccc(-c2nnc(COc3ccc(NC(=O)Nc4ccccc4)cc3F)o2)cc1`, the growth was 79.4% in the assay with SK-MEL-2 melanoma; 68.9% in the assay on UO-31 renal; 101% in the assay on TK-10 renal; 77.6% in the assay on ACHN renal; 83.6% in the assay with CAKI-1 renal; 64% in the assay with A498 renal. Moreover, the values for the growth in the assay with CCRF-CEM leukemia and in the assay on MOLT-4 leukemia were 61.2% and 58.7%, respectively.
`Cc1cccc2c1O/C(=C\c1ncc([N+](=O)[O-])n1C)C2=O`: the growth in the assay on SK-MEL-2 melanoma is -45.3% (active); with UO-31 renal, -38.9% (active); in the assay with TK-10 renal, -34.3% (active); in the assay on ACHN renal it was 4.76% (active); in the assay on CAKI-1 renal, -29.7% (active); with A498 renal it was -72.7% (active). Further, the growth with CCRF-CEM leukemia is 5.23% (active); in the assay on MOLT-4 leukemia, -0.52% (active).
Turning to `O=C(Nc1cccc(C(F)(F)F)c1)C(Cl)Cl`, the growth with SK-MEL-2 melanoma was 97.4%; in the assay on UO-31 renal, 80.6%; in the assay with TK-10 renal, 108%; in the assay on ACHN renal, 103%; in the assay with CAKI-1 renal it was 105%; in the assay with A498 renal, 101%. Also, the growth is 98.8% in the assay with CCRF-CEM leukemia and 98.4% with MOLT-4 leukemia.
In the case of `O=C(CSc1nnc(-c2ccc(Cl)cc2)o1)c1ccccc1`, the growth with SK-MEL-2 melanoma is 104%; with UO-31 renal, 98.1%; in the assay on TK-10 renal, 97.5%; in the assay on ACHN renal, 101%; in the assay with CAKI-1 renal it was 99.3%; in the assay with A498 renal it was 106%. Moreover, the growth in the assay on MOLT-4 leukemia was 104%.
On to `CCc1nn2c(-c3ccccc3)c(-c3cc(OC)c(OC)c(OC)c3)nc2s1`, for which the growth in the assay on SK-MEL-2 melanoma was 37.9%; in the assay on UO-31 renal, 57.6%; in the assay with TK-10 renal, 82.2%; in the assay on ACHN renal it was 85.8%; with CAKI-1 renal it was 69.4%; in the assay with A498 renal it was 62.5%. The growth in the assay on CCRF-CEM leukemia is 70.9%; with MOLT-4 leukemia, 72.4%.
On to `CCOC(=O)C1=C(Nc2ccc(OC)cc2)C(N)=NC1=N`, for which the growth in the assay with SK-MEL-2 melanoma is 44.6%; in the assay with UO-31 renal it was 57.1%; with TK-10 renal, 59.2%; in the assay with ACHN renal it was 46.6%; with CAKI-1 renal it was 54.6%; with A498 renal, 6.8% (active). Moreover, the growth in the assay with CCRF-CEM leukemia is 15.8%; in the assay with MOLT-4 leukemia, 26%.
Turning to `O=C(N/N=C\c1cc(Cl)ccc1O)c1ccncc1`, the growth in the assay on SK-MEL-2 melanoma was 96.9%; with UO-31 renal it was 41.6%; in the assay with TK-10 renal, 66.3%; in the assay on ACHN renal, 27.7%; in the assay on CAKI-1 renal, 49.2%; in the assay on A498 renal, 104%. For the same compound, the values for the growth in the assay on CCRF-CEM leukemia and in the assay with MOLT-4 leukemia were 11.3% and 15.9%, respectively.
For `CCN(CC)CCOC(=O)c1ccc(NC(=O)Nc2cccc(Cl)c2)cc1`, the growth was 94.7% in the assay on SK-MEL-2 melanoma; 92.5% in the assay on UO-31 renal; 96.1% in the assay on TK-10 renal; 108% in the assay with ACHN renal; 96.8% with CAKI-1 renal; 79.5% in the assay on A498 renal. For the same compound, the growth with CCRF-CEM leukemia is -4.69% (active); in the assay with MOLT-4 leukemia, 84.9%.
With `C#CCn1c(-c2cccc(OCCCCl)c2)nc2c1c(=O)n(C)c(=O)n2C`, the growth was 81% in the assay on SK-MEL-2 melanoma; 50.5% in the assay on UO-31 renal; 101% with TK-10 renal; 76.6% with ACHN renal; 69.2% in the assay with CAKI-1 renal; 83.6% with A498 renal. The growth is 13% in the assay with CCRF-CEM leukemia and 2.33% (active) in the assay with MOLT-4 leukemia.
`CN(C)c1ccc2cc(-c3cc4c(oc3=O)-c3ccccc3OC4O)c(=O)oc2c1` (configuration not stated): the growth in the assay with SK-MEL-2 melanoma was -38.2% (active); in the assay with TK-10 renal it was -36.4% (active); with ACHN renal, 4.78% (active); in the assay on CAKI-1 renal it was -4.81% (active); in the assay with A498 renal, 13.2%; with CCRF-CEM leukemia, -20.5% (active). Also, in the assay on MOLT-4 leukemia, the growth was -64.7% (active).
As to `C/C(=N\NC(=O)c1sc(=S)n(C)c1N)c1cc2ccccc2o1`, the growth with EKVX NSCLC was 64.8%; with SN12C renal it was 72.2%; in the assay on TK-10 renal, 56.6%; in the assay with ACHN renal, 59.7%; in the assay with CAKI-1 renal, 50%; in the assay with A498 renal, 33.3%. Further, the growth with CCRF-CEM leukemia is 51.2%; in the assay on MOLT-4 leukemia it was 35.7%.
Turning to `O=C(Nc1ccc(OCc2nnc(-c3ccccc3)o2)c(F)c1)Nc1ccc(Cl)c(Cl)c1`, the growth in the assay with SN12C renal is 64%; in the assay on UO-31 renal it was 68.5%; with TK-10 renal it was 66.2%; in the assay with ACHN renal, 39%; in the assay on CAKI-1 renal, 68.4%; with A498 renal, 12.4%. Besides, the growth in the assay with CCRF-CEM leukemia was 37.6%; in the assay on MOLT-4 leukemia it was 43.8%.
For `COc1cccc2c1C(=O)c1c(O)c3c(c(O)c1C2=O)C[C@@](O)(C(=O)COC(=O)c1cccnc1)C[C@@H]3OC1CC(N)C(O)C(C)O1` (some centres not stated), the growth was 6.29% (active) with SN12C renal; -40.4% (active) in the assay on UO-31 renal; -9.29% (active) in the assay with TK-10 renal; -7.12% (active) with ACHN renal; -40.7% (active) in the assay on CAKI-1 renal; -56.6% (active) with A498 renal. In addition, the growth is 0.652% (active) in the assay with CCRF-CEM leukemia and -24.8% (active) in the assay on MOLT-4 leukemia.
Consider `CNCCCNCCCN1C(=O)c2ccc3c4c(ccc(c24)C1=O)C(=O)N(CCCNCc1ccccc1OC)C3=O`, for which the growth in the assay with SN12C renal is 2.51% (active); in the assay with UO-31 renal it was 18.2%; in the assay with TK-10 renal, -14% (active); in the assay with ACHN renal, 16.6%; in the assay with CAKI-1 renal, 24.6%; in the assay with A498 renal it was 28.8%. Also, the figures for the growth in the assay with CCRF-CEM leukemia and in the assay on MOLT-4 leukemia were 4.62% (active) and -23.8% (active), respectively.
On to `C/C(=N\NC(=S)N1CCCC1)c1ccccn1`, for which the growth in the assay with SN12C renal was 14.3%; in the assay on UO-31 renal, -3.72% (active); in the assay on TK-10 renal, 28.5%; in the assay on ACHN renal, 15.5%; with CAKI-1 renal it was 6.32% (active); with A498 renal, -5.14% (active). Further, the figures for the growth in the assay with CCRF-CEM leukemia and in the assay with MOLT-4 leukemia were 0.145% (active) and 3.06% (active), respectively.
In the case of `COc1c(-c2c3sc(=O)[nH]c3nc3c2c(=O)[nH]n3C(C)C)cc2c(c1OC)OCO2`, the growth is 95.5% in the assay with SN12C renal; 78.9% in the assay on UO-31 renal; 98.7% in the assay with TK-10 renal; 91.4% with ACHN renal; 93.3% with CAKI-1 renal; 57.2% with A498 renal. Moreover, the growth with CCRF-CEM leukemia is 95%; with MOLT-4 leukemia it was 94.5%.
Regarding `COc1ccc(C(=O)c2sc3nc(-c4cccs4)ccc3c2N)cc1OC`, the growth with UO-31 renal is 45.6%; in the assay with TK-10 renal, 49.4%; in the assay with ACHN renal, 64.7%; in the assay with CAKI-1 renal, 62%; with A498 renal, 39.4%; in the assay with CCRF-CEM leukemia, 34.5%. In addition, the growth in the assay with MOLT-4 leukemia is 23.3%.
Turning to `CCc1c(C)[nH]c(=O)c(C(N)=O)c1C#N`, the growth in the assay on EKVX NSCLC was 103%; in the assay with UO-31 renal it was 93.5%; with TK-10 renal it was 91.9%; in the assay with ACHN renal it was 102%; in the assay on CAKI-1 renal it was 96.3%; in the assay with A498 renal, 105%. The results for the growth with CCRF-CEM leukemia and with MOLT-4 leukemia were 99% and 107%, respectively.
For the compound `Fc1cc(-c2ncc(-c3cc(F)c(F)c(F)c3)c(NC3CCCCCC3)n2)cc(F)c1F`, the growth in the assay on SN12C renal was 87.9%; in the assay on UO-31 renal, 88.8%; in the assay on TK-10 renal, 152%; with ACHN renal, 106%; in the assay on CAKI-1 renal, 87.6%; with A498 renal, 96.8%. For the same compound, the growth in the assay on CCRF-CEM leukemia is 96.2%; in the assay with MOLT-4 leukemia it was 102%.
Consider `Nc1cc(O)cc(O)c1`, for which the growth in the assay on EKVX NSCLC is 97.1%; in the assay with UO-31 renal, 97.8%; in the assay on TK-10 renal it was 87.4%; in the assay with ACHN renal, 105%; with CAKI-1 renal, 96.2%; in the assay on A498 renal, 116%. Besides, the growth was 114% in the assay on CCRF-CEM leukemia and 104% in the assay with MOLT-4 leukemia.
For `Cc1noc(C)c1-c1ccc2nc(NC(=O)[C@H]3CCN(C#N)C3)cn2c1`, the growth is 94% in the assay on EKVX NSCLC; 66.9% with UO-31 renal; 81.2% in the assay on TK-10 renal; 65.3% in the assay with ACHN renal; 74.4% in the assay on CAKI-1 renal; 88.9% in the assay with A498 renal. Moreover, the figures for the growth with CCRF-CEM leukemia and with MOLT-4 leukemia were 105% and 95.9%, respectively.
In the case of `CCOC(=O)/C(C#N)=C(/C)C1CC1`, the growth in the assay with SN12C renal was 107%; with UO-31 renal, 88.3%; with TK-10 renal it was 116%; with CAKI-1 renal, 104%; with A498 renal it was 94.1%; in the assay with CCRF-CEM leukemia, 103%. Besides, the growth with MOLT-4 leukemia is 114%.
For the compound `CCOC(=O)c1ccc(NC(=O)Nc2nncs2)cc1`, the growth was 31.2% with SN12C renal; 34.1% with UO-31 renal; 45.1% in the assay on TK-10 renal; 36.1% in the assay with ACHN renal; 24.9% in the assay with CAKI-1 renal; -13.3% (active) with A498 renal. The growth in the assay on CCRF-CEM leukemia is 7.54% (active); in the assay with MOLT-4 leukemia, 11.7%.

The values above are taken from PubChem BioAssay (NCI).
